DRD3 agonist: agonists of human D3 dopamine receptor; hit rate 0.58% among 410,000; P35462; AID 652048; D3R DiscoveRx beta-arrestin cells, luminescence, 90 min; max activation, %; in the data active = max activation above about 30%; also: 0% is about no effect
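Agonist mode: compounds and dopamine controls were applied to plated cells for 90 min at 37 degrees C after an overnight attachment at 1500 cells/well. Luminescent read-out followed 30 - 60 minutes at room temperature with DiscoveRx detection reagent.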
PI4K2A block: PI4K2A (human) kinase inhibition. Q9BTU6. purified PI4K2A, ADP-Glo luminescence, 1 h; hits give low values. activity change, negative = inhibition, % at 76.9 µM. hit rate 0.13% among 420,000; in the data active = activity change below about -50%;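 also: -100% = wells without enzyme as full effect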
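ADP-Glo luminescence measured ADP generated by PI4K2A enzyme (4 ug/mL before mixing) with 1.2 mM PI substrate (pre-mix) and 300 microM ATP (pre-mix). Tris pH7.5 buffer with MgCl2, Triton X-100; 1 h reaction at ambient temperature.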
DRD3 antagonist: antagonists of human D3 dopamine receptor; P35462; D3R cells, DiscoveRx beta-arrestin luminescence, antagonist mode; hits give low values; max response, negative = inhibition, %; AID 652054; hit rate 2.5% among 360,000; in the data active = max response below about -50%; also: % is scaled to controls: 0 for no effect and ±100 for the full control effect
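Cells plated overnight at 1500 cells/well, then exposed to library compounds with dopamine controls for 90 minutes at 37 degrees C. DiscoveRx reagent added for 30–60 minutes at room temperature; luminescence read, quantitative HTS format.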
RGS4 inh: blocks human RGS4-accelerated GTP hydrolysis; hit rate 0.039% among 390,000; Transcreener GDP fluorescence polarization, RGS4-accelerated GTP hydrolysis; Potency, µM (doses to about 114 µM), for the others: at the highest dose activity change, negative = inhibition, actives largely listed as inhibitors; active = well fitted inhibition curve with a large enough effect; also: potency is read from the fitted curve at half-maximal effect; % is scaled to controls: 0 for no effect and ±100 for the full control effect; nearly all actives have a fitted effect of over 75% in size
Target sequence (P49798 whole entry, looked up): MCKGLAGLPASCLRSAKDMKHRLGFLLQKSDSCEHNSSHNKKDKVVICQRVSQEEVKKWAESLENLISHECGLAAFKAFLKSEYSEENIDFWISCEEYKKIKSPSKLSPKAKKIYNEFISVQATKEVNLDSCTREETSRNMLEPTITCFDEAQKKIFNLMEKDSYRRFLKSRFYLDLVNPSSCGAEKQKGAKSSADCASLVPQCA
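MLSMR compounds (23 nl, pin-transferred) preincubated 10 min at room temperature with a 500nM (2x) first reagent, then RGS4 at 900nM (2x) plus Transcreener GDP mix added; fluorescence polarization (620/688 nm) read before and after 90 min at 30 °C.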
LDHA block: blocks human lactate dehydrogenase A | AID 1347041 | activity change, % (values are at about 110 or 230 µM) | purified LDHA, NADH/diaphorase-resazurin fluorescence; hits give low values | hit rate 0.15% among 480,000 | P00338; in the data active = activity change below about -30%;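 also: plate controls were DMSO wells for no effect and wells without enzyme for full effect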
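Human LDH5 (2 nM) was incubated with 0.06 mM NADH and 0.2 mM pyruvate for 5 min at room temperature in Tris pH 7.4. Remaining NADH was coupled through diaphorase/resazurin, and resorufin fluorescence was read at 0 and 20 min.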
pAkt inh: blocks phosphorylation of Akt. hit rate 0.32% among 360,000. Neuro2A IGF-stimulated pAkt S473 HTRF, 20 min; hits give low values. activity change, % for hits at 50 µM; in the data active = activity change below about -80%; also: % is scaled to controls: 0 for no effect and ±100 for the full control effect
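Neuro2A cells in DMEM with 0.5% FBS, overnight at 37 deg C, given compound at single 50 µM final, then IGF (6 nM final) for 20 min at 37 deg C. Lysed; phospho-Akt Ser473 by HTRF after 24 h, 665/615 ratio.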
* = called active by the depositor; i = inactive; ? = inconclusive; . = not tested or not shown; [ ] = remark or other dose. The list is not random: actives were taken first. Their share in the collection is about 2.8%.

SMILES | DRD3 agonist | PI4K2A block | DRD3 antagonist | RGS4 inh | LDHA block | pAkt inh
Cc1cccc(C2SCC(=O)Nc3n[nH]c(C)c32)c1 (centres undefined) | . | . | . | . | 14.9 | .
CN1CCC(N(C)c2ncnc3scc(-c4ccc(Br)cc4)c23)CC1 | . | . | . | . | -3.5 | .
O=C(CN1CCN(C(=O)Cc2n[nH]c(=O)c3ccccc23)CC1)NC1CC1 | . | . | . | . | -9.0 | .
O=C1NCN(c2ccccc2)C12CCN(C(c1cccc3ccccc13)c1nnnn1C1CCCCC1)CC2 (centres undefined) | -12.4 | -2.8 | -70.1* | . | -2.6 | i
CC(C)CNC(=O)/C=C/c1ccc(C(C)C)cc1 | . | . | . | . | 10.1 | .
COC(=O)C1=C(c2cc3ccccc3o2)C[C@@H]2CC[C@H]1N2C(=O)NCc1ccccc1 | 5.9 | -0.9 | -50.0* | -4.6% | 0.7 | i
CC(=NCCC1=CCCCC1)c1c(O)[nH]c(=O)[nH]c1=O | 1.6 | 11.7 | 6.9 | 4.6% | -3.9 | -120.8%*
CCCOC(=O)C1=C(C)N[C@]2(C)C[C@H]1c1ccccc1O2 | . | . | . | . | 3.8 | .
Cc1cccc(OCC(=O)N2CCN(Cc3cccnc3)CC2)c1 | -2.9 | -11.2 | 1.0 | 6.1% | -33.4* | i
CCCCCCCSc1cc(OC)c(CCN(C)C)cc1OC | -15.7 | 2.7 | -65.7* | -35.8% | -1.7 | i
CCCCNC(=O)c1c(N)n(CCCOC)c2nc3ccccc3nc12 | 21.3 | -58.4* | 17.0 | -5.0% | 27.3 | i
CCNC(=O)[C@H]1O[C@@H](n2cnc3c(N)ncnc32)[C@H](O)[C@@H]1O | 14.5 | -12.7 | 0.0 | ? | -1.6 | i
COC(=O)C1=C(c2cc3ccccc3s2)C[C@@H]2CC[C@H]1N2C(=O)N1CCC(O)CC1 | 0.2 | 0.2 | -5.9 | -1.8% | -5.9 | i
NC1CCc2cc(O)c(O)cc2C1 (centres undefined) | 141.0* | -0.7 | 59.3 | 18.4%[56.9 µM] | 18.8 | i
CCOC(=O)[C@]12Cc3cc(Cl)ccc3[C@H]1N(C1CCCCC1)C(=O)c1cc(OC)ccc12 | -13.4 | 17.4 | -123.4* | . | -2.8 | i
Cc1cc(=O)oc2cc(OCC(=O)N3CCN(CCO)CC3)c(Cl)cc12 | . | . | . | . | 0.9 | .
CC[N+](C)(CC)CCCOC(=O)C(O)(c1ccccc1)C1CCCCC1 (centres undefined) | 5.1 | 5.5 | 2.8 | 9.9% | -82.5* | i
COc1cc(CNC2CN3CCC2CC3)cc(Cl)c1OCc1ccccc1Cl (centres undefined) | . | . | . | . | 1.2 | .
NC[C@@H]1CCCN2CCCC[C@H]12 | . | . | . | . | -2.3 | .
CCOC(C(=O)OCCC[N+](C)(CC)CC)(c1ccccc1)c1ccccc1 | -25.0 | 1.1 | -23.9 | 13.3% | -8.5 | i
O=C(Nc1cccc2c1CCCC2)N1CCC2(CC1)OCCO2 | . | . | . | . | 18.0 | .
O=C1CC(N2CC=C(c3ccccc3)CC2)C(=O)N1c1ccc(F)cc1 (centres undefined) | -8.9 | 2.8 | -15.5 | -12.0% | -3.7 | i
CCC1CCC(NC2CCC(CC)CC2)CC1 (centres undefined) | . | . | . | . | -0.5 | .
CCCN(C/C=C\I)[C@@H]1CCc2ccc(O)cc2C1 | . | . | . | i | . | .
O=C1CSC(c2ccc(OC3CCCC3)cc2)c2cn[nH]c2N1 (centres undefined) | . | . | . | . | -10.7 | .
SMILES | DRD3 agonist | PI4K2A block | DRD3 antagonist | RGS4 inh | LDHA block | pAkt inh
C=CCN1CC[C@]23c4c5ccc(O)c4OC2C(O)C=CC3[C@H]1C5 (some centres undefined) | -94.6 | 1.0 | -109.7* | 4.1% | -6.6 | i
COc1ccc2c3c1OC1C(O)C=CC4[C@@H](C2)N(C)CC[C@]314 (some centres undefined) | 0.0 | -3.6 | -12.5 | -4.5% | -1.6 | i
CN1CCN(Cc2ccccc2Sc2ccccc2)CC1 | -18.9 | 9.8 | -51.5* | 15.3% | -3.3 | i
O=C(CSC1c2ccccc2Oc2ccccc21)Nc1cccc(C(=O)O)c1 | . | . | . | . | 17.8 | .
C[N+]12CCC(CC1)C(C(O)(c1ccccc1)c1cccs1)C2 (centres undefined) | 4.9 | -0.1 | -4.9 | 0.6% | -36.3* | i
CC(C)N1CCN(Cc2cccc([N+](=O)[O-])c2)CC1 | -11.7 | 1.3 | ? | -5.7% | -17.8 | i

Source: PubChem BioAssay
